The campaign covered roughly 65,000 compounds. About 100 (0.15%) were called active. This is one part of a sample in which actives are shown more often than they occur. Unmarked numbers belong to inactive results.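 Rule for the calls: active = inhibition above about 50% (limit read from the data); inconclusive = inhibition over screen mean plus 3 SD, below that limit; inactive = the rest.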
The compounds below were run against Dual specificity protein phosphatase 1 (Homo sapiens) (UniProt P28562) (assay: blockers of human DUSP1 activity – biochemical, in vitro, primary screen (AID 374;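 note: 0% = DMSO max control wells and 100% = wells with enzyme stopped by NaOH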)). Conditions: recombinant MKP-1, OMFP hydrolysis fluorescence; active compounds read high;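 compounds tested at a single concentration somewhere between 10 and 100 µM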.
Chain of Dual specificity protein phosphatase 1 (Homo sapiens) (P28562 whole entry, looked up): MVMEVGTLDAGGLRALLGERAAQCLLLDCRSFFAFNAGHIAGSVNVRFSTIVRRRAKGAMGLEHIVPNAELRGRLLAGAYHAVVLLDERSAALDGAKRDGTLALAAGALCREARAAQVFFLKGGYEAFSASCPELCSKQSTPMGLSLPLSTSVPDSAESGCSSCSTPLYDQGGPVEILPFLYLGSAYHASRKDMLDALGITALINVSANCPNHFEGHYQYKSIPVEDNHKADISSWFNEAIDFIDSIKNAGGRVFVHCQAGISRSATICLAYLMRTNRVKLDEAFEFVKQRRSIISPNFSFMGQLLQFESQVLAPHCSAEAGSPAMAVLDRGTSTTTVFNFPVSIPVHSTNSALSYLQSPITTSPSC
`COC(=O)N(c1ccc(OC)cc1)P1(=S)OCCC(C)O1` (stereo not given) was tested, and the inhibition was 100% (active).
Work on `CCc1nc2ccccc2c(=O)n1-c1cccc(OC)c1` yielded an inhibition of 2.83%.
Compound `CCOC(=O)c1c(N)n(Cc2ccccc2)c2nc3ccccc3nc12` has an inhibition of 32.1%.
`CCN(CC)CCOC(=O)c1cc2cc(COC)ccc2o1` gave an inhibition of 2.26%.
In the case of `COC(=O)C(c1ccccc1)N1CCCCCC1` (stereo not given), the inhibition is reported as -10.8%.
